Source: PubChem BioAssay (several laboratories)
An excerpt weighted towards active compounds, which were near 2.3% of everything screened.
LGR2 inh: inhibitors of bursicon-induced LGR2 CRE-luciferase signal, primary screen, cell-based, HEK293, CRE-luciferase reporter, bursicon stimulation; bursicon-stimulated, 4 h; 380,000 compounds, 0.35% hits; AID 720647, 2013; Drosophila bursicon receptor LGR2 (rickets); inhibition, % at 9.99 µM;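 active means drop in luminescence signal, shown as inhibition above about 50% in the replicate tests, limit read from the data, passing the limit was not always enough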;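 further: agonist challenge used bursicon conditioned medium at about half maximal strength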
SENP6 inh: SENP6 protease inhibitors, primary screen, biochemical, luminescence, uHTS. 330,000 compounds, 1.8% hits. Recombinant SENP6 catalytic domain, aminoluciferin luminescence. AID 2599, 2010. inhibition, % at 10 µM;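 active means inhibition above about 50% at the single tested dose, limit read from the data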
Target sequence (Q9GZR1 628-1112 limits assumed): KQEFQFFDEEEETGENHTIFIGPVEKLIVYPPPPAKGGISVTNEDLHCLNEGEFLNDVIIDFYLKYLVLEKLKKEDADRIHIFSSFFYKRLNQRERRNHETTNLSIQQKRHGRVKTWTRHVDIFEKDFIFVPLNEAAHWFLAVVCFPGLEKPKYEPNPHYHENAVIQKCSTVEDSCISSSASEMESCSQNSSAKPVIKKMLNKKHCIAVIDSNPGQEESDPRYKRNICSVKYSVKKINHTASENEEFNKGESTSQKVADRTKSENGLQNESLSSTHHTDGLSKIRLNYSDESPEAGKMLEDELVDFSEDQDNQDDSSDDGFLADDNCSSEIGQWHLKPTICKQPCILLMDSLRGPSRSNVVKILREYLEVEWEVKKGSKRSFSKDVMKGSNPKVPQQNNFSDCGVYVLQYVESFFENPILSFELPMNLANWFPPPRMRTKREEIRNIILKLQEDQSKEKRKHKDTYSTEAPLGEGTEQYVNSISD
SENP7 block: SENP7 protease inhibitors, primary screen, biochemical, luminescence, uHTS. Sentrin-specific protease 7 (Homo sapiens), Q9BQF6. recombinant SENP7, Z-RLRGG-aminoluciferin luminescence, 40 min. inhibition, % at 5 µM. 330,000 compounds, 1.5% hits. AID 434973, 2010;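 active means inhibition above about 50% at the single test dose, limit read from the data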
HSP90 inh: HSP90 inhibitors, primary screen, cell lysate, luminescence | Heat shock protein HSP 90 (rabbit reticulocyte lysate; luciferase refolding) | Rabbit reticulocyte lysate, luciferase refolding luminescence, 3 h | inhibition, % at 5.6 µM | 290,000 compounds, 0.91% hits | AID 1789, 2009;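 active means inhibition above the screen-wide mean plus 3 SD, computed separately per campaign, cut at about 16% in these data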;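 further: inhibitors lower the luminescence because luciferase stays unfolded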
SENP8 block-1: human SENP8 protease inhibitors, primary screen, biochemical, fluorescence, Nedd8 protein substrate, uHTS; Sentrin-specific protease 8 (Homo sapiens), Q96LD8; recombinant SENP8; inhibition, % at 20 µM; 360,000 compounds, 0.64% hits; AID 602440, 2012; in the data active means inhibition mostly above about 40%, no sharp cut-off; inactive means mostly below about 27%
SENP8 block-2: SENP8 protease inhibitors, primary screen, biochemical, luminescence; Sentrin-specific protease 8 (Homo sapiens), Q96LD8; purified SENP8, Z-RLRGG-aminoluciferin cleavage; inhibition, % at 10 µM; 330,000 compounds, 1.2% hits; AID 2540, 2010; in the data active means inhibition above about 50%
SENP8 conf: SENP8 protease inhibitors, retest, confirmation, biochemical, luminescence, single concentration; shares compounds with SENP7 block; 6,200 compounds, 40% hits; Recombinant SENP8, Z-RLRGG-aminoluciferin luminescence, 60 min; inhibition, % at 12.5 µM;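 active means mean inhibition across replicates above about 50%, limit read from the data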
SENP6 confirm: SENP6 protease inhibitors, confirmation, biochemical, luminescence, single concentration; AID 488915, 2010; recombinant SENP6, Z-RLRGG-aminoluciferin luminescence; 6,200 compounds, 58% hits; shares compounds with SENP7 block; inhibition, % at 12.5 µM
SENP7 conf: SENP7 protease inhibitors, retest, confirmation, biochemical, luminescence, single concentration; recombinant SENP7, Z-RLRGG-aminoluciferin luminescence, 40 min; shares compounds with SENP7 block; 6,200 compounds, 69% hits; inhibition, % at 12.5 µM; AID 488917, 2010
Casp3 SENP sel: caspase-3 protease inhibitors, confirmation, selectivity assay for SENP inhibitor project, biochemical, single concentration. purified caspase-3, Z-DEVD-aminoluciferin luminescence, 60 min. AID 488918, 2010. 6,200 compounds, 60% hits. inhibition, % at 12.5 µM. shares compounds with SENP7 block;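 active means mean inhibition above about 50%, limit read from the data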
Target sequence (P42574 28-227 limits assumed): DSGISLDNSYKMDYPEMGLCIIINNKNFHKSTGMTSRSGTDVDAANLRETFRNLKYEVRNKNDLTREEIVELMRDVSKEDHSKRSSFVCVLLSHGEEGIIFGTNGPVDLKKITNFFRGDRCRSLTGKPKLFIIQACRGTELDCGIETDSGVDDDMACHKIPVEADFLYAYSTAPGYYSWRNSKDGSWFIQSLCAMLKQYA
Luc interf: counter-screen for SENP inhibitors: luminescence interference; shares compounds with SENP7 block; Pre-incubated SENP8/Z-RLRGG-aminoluciferin, luciferase luminescence interference; inhibition, % at 12.5 µM; 6,200 compounds, 39% hits; AID 488919;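 active means mean inhibition above about 50% when retested at one dose, limit read from the data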
Hits are given with their value; 0 = inactive; - = no result shown.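 How the source made its calls, unless noted: active means mean inhibition above about 50% in the one-dose retest (limit read from the data); inactive means the rest.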

SMILES | LGR2 inh | SENP6 inh | SENP7 block | HSP90 inh | SENP8 block-1 | SENP8 block-2 | SENP8 conf | SENP6 confirm | SENP7 conf | Casp3 SENP sel | Luc interf
O=C(O)c1cc(-c2ccc(O)cc2)nc2ccccc12 | - | 0 | 0 | 0 | - | 0 | - | - | - | - | -
CC(C)S(=O)(=O)c1csc(C(=O)Nc2ccc(F)cc2)c1N | 0 | 98.4 | 98.0 | 0 | 0 | 91.7 | 96.5 | 97.3 | 102.1 | 97.2 | 87.3
O=c1c2ccccc2nnn1COc1cccc(Cl)c1 | 0 | 58 | 0 | 0 | 0 | 0 | 0 | 58 | 0 | 0 | 0
CC(C)NC(=O)N(C)C[C@@H]1Oc2ccc(NC(=O)Nc3cccc4ccccc34)cc2CC(=O)N([C@H](C)CO)C[C@@H]1C | 0 | - | - | - | - | - | - | - | - | - | -
O=C(N[C@H]1CC[C@H](CCn2cc(C3(O)CCCC3)nn2)O[C@@H]1CO)c1ccccc1F | 0 | - | - | - | - | - | - | - | - | - | -
CC(=O)Nc1cccc(OCC(=O)Nc2sccc2C(N)=O)c1 | 0 | 68 | 67 | 0 | 0 | 0 | 0 | 0 | 86 | 73 | 0
Cn1cnc(S(=O)(=O)N[C@H]2C=C[C@H](CC(=O)NCC3CCCCC3)O[C@H]2CO)c1 | 0 | - | - | - | - | - | - | - | - | - | -
O=C(Nc1ccc2c(c1)CCC2)c1cccs1 | 0 | 0 | 78 | 0 | 0 | 62 | 83 | 87 | 96 | 83 | 83
COc1cccc(N=Nc2c(=O)[nH]n3c(C)cc(C)nc23)c1 | 0 | 0 | 0 | 0 | 0 | 0 | - | - | - | - | -
CCOC(=O)c1cnc(SCC(=O)c2ccccc2)nc1N | - | 81.5 | 78.4 | 0 | 0 | 56.4 | 0 | 0 | 0 | 0 | 0
O=C1/C(=C/c2ccc(O)cc2)COc2ccccc21 | 0 | 95 | 93 | 0 | 0 | 83 | 94 | 90 | 94 | 66 | 89
Cc1occc1C(=O)N/N=C/C(Br)=C/c1ccccc1 | 0 | 92 | 89 | 0 | 0 | 84 | 66 | 92 | 99 | 88 | 0
O=C(NC(=S)Nc1ccc(S(=O)(=O)Nc2nccs2)cc1)c1cccc(F)c1 | 0 | 63 | 0 | 0 | 0 | 0 | 0 | 0 | 0 | 0 | 0
C[C@H]1CN([C@@H](C)CO)C(=O)c2cc(-c3cccc(C#N)c3)cnc2O[C@@H]1CN(C)Cc1ccncc1 | 0 | - | - | - | - | - | - | - | - | - | -
O=C(Nc1nc2ccccc2[nH]1)c1ccccc1[N+](=O)[O-] | 0 | 0 | 0 | 0 | 0 | 0 | - | - | - | - | -
C/C=C/c1ccc([C@H]2[C@H](CO)N(C(=O)C3CC3)C23CN(C(=O)NC(C)C)C3)cc1 | 0 | - | - | - | - | - | - | - | - | - | -
CC(C)C1Oc2ccccc2C(=O)N(CC(=O)c2ccc3c(c2)OCCO3)C1=O (stereo not drawn) | 0 | 0 | 56 | 0 | 0 | 0 | 0 | 0 | 0 | 0 | 0
CC(C)CCN1C(=O)c2ccc(C(=O)Nc3ccccc3C(=O)O)cc2C1=O | 0 | 74 | 0 | 0 | 0 | 66 | 76 | 77 | 86 | 60 | 77
CC(C)C#Cc1ccc2c(c1)O[C@@H](CN(C)S(C)(=O)=O)[C@H](C)CN([C@@H](C)CO)S2(=O)=O | 0 | - | - | - | - | - | - | - | - | - | -
COc1ccc(-c2noc(C3CCCN(C(=O)c4ccccc4)C3)n2)cc1 (stereo not drawn) | 0 | 0 | 0 | 0 | 0 | 0 | - | - | - | - | -
Cc1cc(OCc2ccc(C(=O)n3cccn3)o2)ccc1Cl | - | 50 | 0 | 0 | 0 | 0 | 0 | 0 | 0 | 0 | 0
O=C(CN1C(=O)c2ccccc2S1(=O)=O)NCc1ccccc1Cl | 0 | 0 | 0 | 0 | 0 | 0 | - | - | - | - | -
Cc1cc(C(=O)COC(=O)c2cc(O)c3ccccc3c2O)c(C)n1CC1CCCO1 (stereo not drawn) | - | - | - | 0 | 0 | - | - | - | - | - | -
CC(C)(C)Nc1nc2cc([N+](=O)[O-])ccc2o1 | 0 | 0 | 0 | 0 | 0 | 0 | - | - | - | - | -
CC(C)NC(=O)Nc1cccc2c1O[C@@H](CN(C)Cc1ccc(Oc3ccccc3)cc1)[C@@H](C)CN([C@@H](C)CO)C2=O | 0 | - | - | - | - | - | - | - | - | - | -
SMILES | LGR2 inh | SENP6 inh | SENP7 block | HSP90 inh | SENP8 block-1 | SENP8 block-2 | SENP8 conf | SENP6 confirm | SENP7 conf | Casp3 SENP sel | Luc interf
O=C(O)c1ccc(/C=N/Nc2ccc(Cl)nn2)cc1 | 0 | 72 | 76 | 0 | 0 | 65 | 0 | 0 | 0 | 81 | 0
Cc1ccc(S(=O)(=O)Nc2ccc3c(c2)C(=O)N([C@H](C)CO)C[C@H](C)[C@H](CN(C)C(=O)CCC(F)(F)F)OCCCC[C@@H](C)O3)cc1 | 0 | - | - | - | - | - | - | - | - | - | -
Cc1ccc(Nc2nc(-c3ccccc3)cs2)nc1 | 60 | 0 | 89 | 0 | 0 | 91 | 85 | 97 | 102 | 84 | 72
CCN1CCc2c(sc(N)c2C#N)C1 | - | 0 | 0 | 0 | 0 | 0 | - | - | - | - | -
CC(=O)Nc1nc(COc2ccc3ccccc3c2)cs1 | - | 62 | 62 | 0 | 0 | 0 | 0 | 0 | 81 | - | 0
Brc1ccc(NCc2nnc3n2CCCCC3)cc1 | 0 | 0 | 99 | 0 | 0 | 0 | 0 | 0 | 0 | 0 | 0
O=C(c1ccncc1)N1CC2(C1)[C@H](c1ccccc1)[C@@H](CO)N2C(=O)c1ccncc1 | 0 | - | - | - | - | - | - | - | - | - | -
C[C@@H]1CN([C@H](C)CO)C(=O)c2cc(NC(=O)CCCN(C)C)ccc2O[C@@H]1CN(C)S(=O)(=O)c1ccc(F)cc1 | 0 | - | - | - | - | - | - | - | - | - | -
Nc1[nH]n(-c2ccccc2)c(=O)c1N=Nc1ccccc1[N+](=O)[O-] | - | 0 | 61.4 | 0 | 0 | 0 | 0 | 0 | 0 | 0 | 0
Cc1ccc(C(=O)N/N=C\c2c(C)nn(-c3ccccc3)c2Cl)cn1 | 0 | 0 | 0 | 0 | 0 | 0 | - | - | - | - | -
CN1C[C@H](O)COC[C@@H]2O[C@@H](CC(=O)N3CCN(c4ccccc4)CC3)CC[C@H]21 | 0 | - | - | - | - | - | - | - | - | - | -
CC(=O)Nc1ccc(N=NC2C(=O)N(C(N)=S)N=C2C)cc1 (stereo not drawn) | 0 | 70.2 | 62.9 | 0 | 0 | 61.1 | 64.3 | 63.9 | 89.7 | 90.0 | 0
CCSc1nn2c(=O)c3ccccc3nc2s1 | 0 | 58 | 0 | 0 | 0 | 0 | 0 | 0 | 70 | 76 | 0
COc1cc(OC)cc(-c2cc3ccc(OC)cc3cn2)c1 | 0 | 99 | 100 | - | 0 | 97 | 100 | 101 | 104 | 99 | 98
